Columns and labels:
Details in all cases: concentration: 1 μM, replicates: in singlicate; n = 1
AMPK-alpha1 = tested on: T1, AMPK-alpha1
T1 construct: gene PRKAA1

AMPK-alpha2 = tested on: T2, AMPK-alpha2
T2 construct: gene PRKAA2

ANKK1 = tested on: ANKK1
ARK5 = tested on: T3, ARK5
T3 construct: gene NUAK1

ASK1 = tested on: T4, ASK1
T4 construct: gene MAP3K5

ASK2 = tested on: T5, ASK2
T5 construct: gene MAP3K6

AURKA = tested on: AURKA
AURKB = tested on: AURKB
AURKC = tested on: AURKC
AXL = tested on: AXL
BIKE = tested on: T6, BIKE
T6 construct: gene BMP2K

BLK = tested on: BLK
BMPR1A = tested on: BMPR1A
BMPR1B = tested on: BMPR1B
BMPR2 = tested on: BMPR2
BMX = tested on: BMX
BRAF = tested on: BRAF
BRK = tested on: T7, BRK
T7 construct: gene PTK6

BRSK1 = tested on: BRSK1
BRSK2 = tested on: BRSK2
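Also: KINOMEscan kinase panel screen.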

| Compound | %Inh (AMPK-alpha1) [%] | %Inh (AMPK-alpha2) [%] | %Inh (ANKK1) [%] | %Inh (ARK5) [%] | %Inh (ASK1) [%] | %Inh (ASK2) [%] | %Inh (AURKA) [%] | %Inh (AURKB) [%] | %Inh (AURKC) [%] | %Inh (AXL) [%] | %Inh (BIKE) [%] | %Inh (BLK) [%] | %Inh (BMPR1A) [%] | %Inh (BMPR1B) [%] | %Inh (BMPR2) [%] | %Inh (BMX) [%] | %Inh (BRAF) [%] | %Inh (BRK) [%] | %Inh (BRSK1) [%] | %Inh (BRSK2) [%] |
| --- | --- | --- | --- | --- | --- | --- | --- | --- | --- | --- | --- | --- | --- | --- | --- | --- | --- | --- | --- | --- |
| COc1cccc(NC(=O)Nc2ccc(C)c(-c3ccc(C(=O)Nc4ccncc4)cc3)c2)c1 [GSK1398474] | 0 | 13 | 10 | 20 | 2 | 0 | 14 | 0 | 40 | 25 | 26 | 40 | 0 | 0 | 0 | 18 | 30 | 0 | 12 | 96.2 |
| CC(C)c1cc(-c2ccc3c(N)n[nH]c3c2)nc(N)n1 [GSK2250882] | 0 | 0 | 8 | 0 | 0 | 7 | – | 18 | 56 | 0 | 72 | 5 | 0 | 0 | 4 | 18 | 0 | 14 | 40 | 22 |
| CCCCc1nn2ncccc2c1-c1ccnc(NC2CC2)n1 [GW684374] | 0 | 0 | 8 | 12 | 0 | 0 | 30 | 12 | 38 | 0 | 23 | 0 | 0 | 0 | 0 | 4 | 7 | 0 | 0 | 0 |
| CC(=O)c1cccc(NC(=O)NC2CCN(c3ccnc(Nc4ccc(F)cc4)n3)C2)c1 (centres unmarked) [GSK1379710] | 0 | 0 | 19 | 31 | 20 | 0 | 12 | 0 | 21 | 5 | 25 | 0 | 0 | 0 | 10 | 16 | 0 | 4 | 6 | 0 |
| Cc1nccc(-c2c(-c3ccc(F)cc3)ncn2CCCN2CCOCC2)n1.Cl [SB-282975] | 0 | 0 | 33 | 0 | 7 | 20 | 8 | 14 | 34 | 0 | 15 | 12 | 26 | 8 | 41 | 31 | 10 | 13 | 0 | 17 |
| Cc1cccc2c(-c3ccncn3)c(-c3ccc(F)cc3)nn12 [GW515532] | 3 | 16 | 0 | 0 | 0 | 0 | 0 | 0 | 18 | 10 | 10 | 33 | 0 | 0 | 0 | 0 | 22 | 0 | 6 | 10 |
| COC(=O)C(Cc1ccccc1)NC(=O)NC1CCN(c2ccnc(Nc3ccc(F)cc3)n2)C1 (centres unmarked) [GSK1379714] | 7 | 0 | 0 | 0 | 5 | 0 | 43 | 11 | 35 | 3 | 17 | 10 | 0 | 0 | 22 | 29 | 0 | 12 | 0 | 0 |
| Cn1cnc2c(N)ncnc21 [SKF-97623] | 5 | 0 | 0 | 0 | 0 | 0 | 5 | 0 | 0 | 10 | 0 | 0 | 0 | 0 | 0 | 0 | 0 | 0 | 24 | 0 |
| CC(C)c1ccc(O)cc1Nc1ccnc2ccc(C(F)(F)F)cc12 [GW482059] | 20 | 13 | 0 | 0 | 1 | 0 | 0 | 0 | 0 | 14 | 13 | 30 | 0 | 0 | 0 | 0 | 0 | 0 | 1 | 5 |
| CS(=O)(=O)CCNCc1nc(-c2ccc3ncnc(Nc4ccc5c(cnn5Cc5ccccc5)c4)c3c2)cs1.Cl.Cl [GW569716] | 0 | 0 | 0 | 0 | 0 | 0 | 32 | 29 | 0 | 0 | 0 | 38 | 0 | 0 | 16 | 2 | 0 | 17 | 0 | 0 |
| Cc1ccc(NC(=O)Nc2ccccc2F)cc1-c1ccc(C(=O)Nc2ccncc2)cc1 [GSK1398477] | 7 | 23 | 0 | 8 | 12 | 21 | 0 | 0 | 27 | 25 | 28 | 51 | 7 | 0 | 0 | 29 | 20 | 34 | 15 | 13 |
| O=C(Nc1n[nH]c2nc(-c3cccs3)c(Br)cc12)C1CC1 [SB-735297] | 0 | 8 | 9 | 0 | 2 | 13 | 0 | 31 | 6 | 28 | 26 | 0 | 0 | 0 | 26 | 9 | 0 | 0 | 66 | 53 |
| O=C(Nc1n[nH]c2cc(-c3ccsc3)ccc12)C1CC1 [SB-732932] | 7 | 0 | 40 | 0 | 0 | 30 | 13 | 35 | 20 | 43 | 54 | 0 | 27 | 22 | 32 | 15 | 9 | 0 | 59 | 61 |
| CCn1c(-c2ccccc2)nc2cnccc21 [SB-733416] | 0 | 0 | 0 | 8 | 28 | 17 | 0 | 0 | 30 | 10 | 28 | 0 | 0 | 0 | 10 | 0 | 49 | 27 | 0 | 1 |
| COc1cc2ncnc(Nc3cccc(Br)c3)c2cc1OC.Cl [GI230329] | 0 | 0 | 8 | 17 | 0 | 6 | 6 | 0 | 6 | 10 | 19 | 79 | 0 | 0 | 0 | 10 | 0 | 10 | 20 | 14 |
| CN1c2ccc(-c3ccc(C(N)=O)cc3)cc2-c2[nH]ncc2S1(=O)=O | 0 | 0 | 0 | 0 | 0 | 0 | 0 | 21 | 0 | 5 | 9 | 6 | 0 | 0 | 0 | 0 | 0 | 0 | 0 | 6 |

| Compound | %Inh (AMPK-alpha1) [%] | %Inh (AMPK-alpha2) [%] | %Inh (ANKK1) [%] | %Inh (ARK5) [%] | %Inh (ASK1) [%] | %Inh (ASK2) [%] | %Inh (AURKA) [%] | %Inh (AURKB) [%] | %Inh (AURKC) [%] | %Inh (AXL) [%] | %Inh (BIKE) [%] | %Inh (BLK) [%] | %Inh (BMPR1A) [%] | %Inh (BMPR1B) [%] | %Inh (BMPR2) [%] | %Inh (BMX) [%] | %Inh (BRAF) [%] | %Inh (BRK) [%] | %Inh (BRSK1) [%] | %Inh (BRSK2) [%] |
| --- | --- | --- | --- | --- | --- | --- | --- | --- | --- | --- | --- | --- | --- | --- | --- | --- | --- | --- | --- | --- |
| CSc1ccc(-c2nc3n(c2-c2ccncc2)CCC3)cc1 [SKF-105561] | 0 | 0 | 0 | 0 | 12 | 17 | 10 | 0 | 0 | 0 | 16 | 4 | 0 | 6 | 1 | 0 | 7 | 1 | 0 | 0 |
| Cc1c(Cn2c3ccccc3n3c(=O)cc(N4CCOCC4)nc23)cccc1C(F)(F)F [GSK2306394] | 0 | 0 | 0 | 8 | 0 | 8 | 0 | 9 | 14 | 5 | 7 | 34 | 0 | 0 | 0 | 0 | 8 | 3 | 0 | 0 |
| CNc1nc(-c2ccc3c(N)n[nH]c3c2)cc(N2C[C@@H](C(=O)Nc3ccccc3)CC[C@H]2C)n1 [GSK2298859] | 0 | 0 | 1 | 25 | 0 | 12 | 12 | 16 | 43 | 8 | 36 | 0 | 0 | 0 | 0 | 15 | 0 | 9 | 0 | 21 |
| COc1ccc(Nc2nccc(N3CCC(NC(=O)C(C)c4ccc(Cl)cc4)CC3)n2)cc1 (centres unmarked) [GSK1379812] | 35 | 11 | 3 | 20 | 0 | 0 | 23 | 4 | 42 | 0 | 36 | 5 | 0 | 0 | 7 | 28 | 0 | 0 | 0 | 13 |
| Cc1cnc(N)c(/C=C/c2cncc(C(=O)NCCc3ccc(Cl)cc3Cl)c2)c1.Cl [GSK190937] | 3 | 18 | 3 | 1 | 2 | 0 | 1 | – | 12 | 5 | 23 | 3 | 0 | 0 | 0 | 19 | 1 | 7 | 0 | 0 |
| COc1ccc(CSc2nnc(-c3ccc4nccn4c3)o2)cc1C(F)(F)F | 3 | 9 | 0 | 9 | 0 | 44 | 0 | 22 | 15 | 20 | 18 | 1 | 0 | 21 | 3 | 0 | 9 | 0 | 14 | 3 |
| CC[C@@H]1CO[C@H](C(=O)Nc2ccccc2)CN1c1cc(-c2ccc3c(N)n[nH]c3c2)nc(NC)n1 [GSK2376236] | 0 | 1 | 0 | 14 | 4 | 0 | – | 0 | 48 | 0 | 15 | 0 | 0 | 0 | 0 | 41 | 0 | 7 | 0 | 1 |
| Cl.Cl.Cl.N#Cc1ccc(CCNc2nccc(-c3cccc(CN4CCNCC4)c3)n2)cc1 [GSK2137462] | 25 | 14 | 15 | 17 | 20 | 4 | 20 | 0 | 15 | 44 | 25 | 0 | 0 | 0 | 0 | 12 | 0 | 8 | 0 | 2 |
| O=c1cc(N2CCOCC2)nc2n(Cc3cccc(Cl)c3Cl)c3ccccc3n12 [GSK2299009] | 5 | 16 | 6 | 0 | 2 | 0 | 17 | 7 | 46 | 59 | 38 | 50 | 2 | 0 | 0 | 1 | 0 | 17 | 8 | 22 |
| Fc1ccc(-c2nc[nH]c2-c2ccncc2)cc1 [SB-217360] | 5 | 0 | 0 | 0 | 0 | 0 | 8 | 33 | 0 | 0 | 0 | 25 | 0 | 0 | 22 | 0 | 50 | 0 | 0 | 0 |
| CS(=O)(=O)Cc1ccc(Nc2nccc(-c3c(-c4cccc(NC(=O)C5CCCCC5)c4)nn4ncccc34)n2)cc1 [GSK350559] | 2 | 2 | 0 | 0 | 0 | 34 | 9 | 15 | 49 | 18 | 1 | 0 | 0 | 19 | 24 | 37 | 20 | 2 | 0 | 0 |
| COC(=O)c1cccc(NC(=O)NC2CCN(c3ccnc(Nc4ccc(OC)cc4)n3)C2)c1 (centres unmarked) [GSK1379746] | 0 | 0 | 0 | 31 | 22 | 0 | 10 | 25 | 28 | 0 | 6 | 0 | 9 | 0 | 26 | 3 | 7 | 28 | 0 | 0 |
| COc1ccc2cc(-c3nc(-c4ccccc4C(C)C)[nH]c3-c3ccncc3)ccc2c1 [SB-660566] | 17 | 0 | 6 | 18 | 16 | 3 | 5 | 30 | 0 | 36 | 0 | 0 | 17 | 0 | 5 | 0 | 6 | 22 | 4 | 10 |
| Fc1ccc(-c2nn3cccc(F)c3c2-c2ccncc2)cc1 [GW475620] | 42 | 19 | 0 | 16 | 8 | 0 | 0 | 45 | 46 | 3 | 34 | 20 | 24 | 0 | 0 | 8 | 29 | 11 | 0 | 0 |
| O=C1NC(=O)C(c2ccc(Cl)cc2)=C1Nc1ccc(O)cc1 [SB-340867] | 0 | 0 | 0 | 0 | 0 | 0 | 0 | 9 | 0 | 18 | 4 | 0 | 0 | 0 | 0 | 21 | 0 | 0 | 0 | 0 |

From PMC5540273 (PLoS ONE, 2017)
